The full data set covers some 7,900 targets. This sample favours those with a hit. About 0.6% of all pairs of compound and target were hits.
Key:
Assay in all cases: log2 fold change, soluble protein after heating vs DMSO (PISA); higher = thermal stabilisation; K562 cells, 10 uM, 30 min; active = over 0.2 and 3.5 SD of the protein, either way, in both replicates (recomputed)
[1] = compound: CS(=O)(=O)c1ccc(-c2cnc(N)c(C(=O)Nc3ccccc3)n2)cc1
Summary of the method: (§1)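 K562 cells at 2×10^6 cells/mL were treated with 10 μM compound for 30 min. Aliquots were heated for 3 min across 48°C-58°C, pooled, and extracted in PBS with 0.5% NP-40 at 4°C; soluble protein was the supernatant after 21,000xg for 90 min. Soluble protein was quantified by TMTpro 16plex LC-MS/MS with channel sums equalised, and reported as log2 fold change in thermal stability against DMSO controls, with values from duplicates.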

crizotinib = compound: C[C@@H](Oc1cc(-c2cnn(C3CCNCC3)c2)cnc1N)c1c(Cl)ccc(F)c1Cl [crizotinib]
Summary of the method: as §1

[2] = compound: C[C@@H]1COCCN1C2=NC(=NC(=C2)C3(CC3)S(=O)(=O)C)C4=C5C=CNC5=CC=C4
Summary of the method: as §1

[3] = compound: C[C@H](C1=CC=C(C=C1)C(=O)NC2=C3C=CNC3=NC=C2)N
Summary of the method: as §1

duvelisib = compound: C[C@H](Nc1ncnc2nc[nH]c12)c1cc2cccc(Cl)c2c(=O)n1-c1ccccc1 [duvelisib]
Summary of the method: as §1

gandotinib = compound: Cc1cc(Nc2cc(CN3CCOCC3)c3nc(C)c(Cc4ccc(Cl)cc4F)n3n2)n[nH]1 [gandotinib]
Summary of the method: as §1

tozasertib = compound: Cc1cc(Nc2cc(N3CCN(C)CC3)nc(Sc3ccc(NC(=O)C4CC4)cc3)n2)n[nH]1 [tozasertib]
Summary of the method: as §1

[4] = compound: Cc1cc(SCc2sc(-c3ccc(C(F)(F)F)cc3)nc2C)ccc1OCC(=O)O
Summary of the method: as §1

doramapimod = compound: Cc1ccc(-n2nc(C(C)(C)C)cc2NC(=O)Nc2ccc(OCCN3CCOCC3)c3ccccc23)cc1 [doramapimod]
Summary of the method: as §1

ispinesib = compound: Cc1ccc(C(=O)N(CCCN)[C@@H](c2nc3cc(Cl)ccc3c(=O)n2Cc2ccccc2)C(C)C)cc1 [ispinesib]
Summary of the method: as §1

bafetinib = compound: Cc1ccc(NC(=O)c2ccc(CN3CC[C@H](N(C)C)C3)c(C(F)(F)F)c2)cc1Nc1nccc(-c2cncnc2)n1 [bafetinib]
Summary of the method: as §1

[5] = compound: Cc1cccc(CC(=O)N2CCc3c2ccc(-c2cn(C)c4ncnc(N)c24)c3F)n1
Summary of the method: as §1

nilotinib = compound: Cc1cn(-c2cc(NC(=O)c3ccc(C)c(Nc4nccc(-c5cccnc5)n4)c3)cc(C(F)(F)F)c2)cn1 [nilotinib]
Summary of the method: as §1

[6] = compound: Cc1nc(Nc2n[nH]c3c2CN(C(=O)N[C@H](CN(C)C)c2ccccc2)C3(C)C)c2sccc2n1
Summary of the method: as §1

dasatinib = compound: Cc1nc(Nc2ncc(C(=O)Nc3c(C)cccc3Cl)s2)cc(N2CCN(CCO)CC2)n1 [dasatinib]
Summary of the method: as §1

[7] = compound: Cc1ncc(-c2ccnc(Nc3ccc(S(C)(=O)=O)cc3)n2)n1C(C)C
Summary of the method: as §1

[8] = compound: Cn1cc(-c2ccc3c(c2)CCN3C(=O)Cc2cccc(C(F)(F)F)c2)c2c(N)ncnc21
Summary of the method: as §1

[9] = compound: Cn1cc(-c2ccc3nnc(C(F)(F)c4ccc5ncccc5c4)n3n2)cn1
Summary of the method: as §1

tipifarnib = compound: Cn1cncc1[C@@](N)(c1ccc(Cl)cc1)c1ccc2c(c1)c(-c1cccc(Cl)c1)cc(=O)n2C [tipifarnib]
Summary of the method: as §1

mubritinib = compound: FC(F)(F)c1ccc(/C=C/c2nc(COc3ccc(CCCCn4ccnn4)cc3)co2)cc1 [mubritinib]
Summary of the method: as §1

Measured: log2 fold change

RBM25 (UniProt P49756)
Chain of UniProt P49756 (P49756 whole entry, looked up): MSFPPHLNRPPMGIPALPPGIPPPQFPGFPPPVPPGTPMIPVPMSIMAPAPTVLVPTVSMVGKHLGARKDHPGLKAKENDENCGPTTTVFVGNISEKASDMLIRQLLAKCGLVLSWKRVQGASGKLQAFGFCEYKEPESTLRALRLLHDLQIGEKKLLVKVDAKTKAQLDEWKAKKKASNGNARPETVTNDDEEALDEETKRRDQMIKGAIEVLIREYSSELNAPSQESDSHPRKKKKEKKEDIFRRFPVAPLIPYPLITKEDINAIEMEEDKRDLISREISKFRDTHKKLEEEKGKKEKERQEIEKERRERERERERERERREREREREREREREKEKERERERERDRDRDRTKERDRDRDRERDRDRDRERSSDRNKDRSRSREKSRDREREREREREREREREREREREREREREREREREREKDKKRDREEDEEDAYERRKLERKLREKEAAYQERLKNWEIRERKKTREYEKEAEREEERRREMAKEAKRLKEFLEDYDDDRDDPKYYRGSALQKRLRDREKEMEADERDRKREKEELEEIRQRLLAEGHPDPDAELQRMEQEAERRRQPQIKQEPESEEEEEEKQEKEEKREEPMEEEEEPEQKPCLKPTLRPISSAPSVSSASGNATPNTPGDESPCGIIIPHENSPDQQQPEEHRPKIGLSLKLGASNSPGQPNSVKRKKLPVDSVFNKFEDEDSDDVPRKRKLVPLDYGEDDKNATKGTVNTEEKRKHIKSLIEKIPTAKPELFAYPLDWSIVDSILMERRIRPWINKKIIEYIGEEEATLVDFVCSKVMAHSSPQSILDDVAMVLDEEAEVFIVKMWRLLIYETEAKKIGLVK
inactive: [1] -0.071 | crizotinib -0.052 | [2] 0.09 | [3] -0.01 | duvelisib 0.037 | gandotinib -0.166 | tozasertib -0.012 | [4] -0.074 | doramapimod 0.057 | ispinesib -0.049 | bafetinib -0.067 | [5] -0.066 | nilotinib -0.012 | [6] -0.03 | dasatinib -0.049 | [7] -0.129 | [8] -0.044 | [9] -0.096 | tipifarnib 0.068 | mubritinib 0.049

RABGAP1L isoform 3 (UniProt Q5R372)
inactive: [1] -0.018 | crizotinib 0.005 | [2] -0.004 | [3] -0.138 | duvelisib -0.013 | gandotinib -0.018 | tozasertib -0.011 | [4] 0.05 | doramapimod 0.052 | ispinesib 0.046 | bafetinib -0.045 | [5] 0.024 | nilotinib -0.031 | [6] -0.001 | dasatinib -0.038 | [7] -0.037 | [8] -0.005 | [9] 0.013 | tipifarnib 0.016 | mubritinib -0.001

SEC24A (UniProt O95486)
Chain of UniProt O95486 (O95486 whole entry, looked up): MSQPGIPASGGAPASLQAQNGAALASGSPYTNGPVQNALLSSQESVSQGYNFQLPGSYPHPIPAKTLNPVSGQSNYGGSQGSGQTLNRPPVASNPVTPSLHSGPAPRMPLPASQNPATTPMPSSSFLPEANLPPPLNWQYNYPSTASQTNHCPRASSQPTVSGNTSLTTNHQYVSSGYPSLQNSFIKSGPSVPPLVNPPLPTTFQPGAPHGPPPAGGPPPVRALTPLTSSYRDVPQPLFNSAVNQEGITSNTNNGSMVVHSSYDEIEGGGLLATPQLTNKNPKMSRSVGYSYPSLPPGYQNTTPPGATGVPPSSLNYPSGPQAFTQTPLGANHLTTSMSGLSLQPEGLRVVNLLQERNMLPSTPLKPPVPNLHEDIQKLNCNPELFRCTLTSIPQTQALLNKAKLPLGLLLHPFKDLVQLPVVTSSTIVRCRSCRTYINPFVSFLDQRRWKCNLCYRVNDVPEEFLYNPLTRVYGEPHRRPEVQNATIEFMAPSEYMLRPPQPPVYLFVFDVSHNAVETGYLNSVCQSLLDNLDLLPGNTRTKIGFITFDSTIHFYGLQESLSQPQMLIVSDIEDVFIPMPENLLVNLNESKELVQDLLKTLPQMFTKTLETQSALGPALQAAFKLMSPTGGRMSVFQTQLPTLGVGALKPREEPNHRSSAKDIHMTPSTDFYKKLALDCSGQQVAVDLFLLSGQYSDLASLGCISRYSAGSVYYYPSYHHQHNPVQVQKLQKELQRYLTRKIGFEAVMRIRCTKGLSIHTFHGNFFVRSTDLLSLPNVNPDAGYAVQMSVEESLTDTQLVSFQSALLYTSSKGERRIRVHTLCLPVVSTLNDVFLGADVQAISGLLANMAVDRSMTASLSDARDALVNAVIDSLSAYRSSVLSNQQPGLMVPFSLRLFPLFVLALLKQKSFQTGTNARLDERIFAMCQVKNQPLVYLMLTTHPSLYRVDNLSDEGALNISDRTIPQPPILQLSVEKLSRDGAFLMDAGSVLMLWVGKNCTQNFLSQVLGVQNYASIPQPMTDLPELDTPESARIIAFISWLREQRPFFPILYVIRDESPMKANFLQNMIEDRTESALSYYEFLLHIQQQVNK
inactive: [1] 0.002 | crizotinib -0.001 | [2] 0.075 | [3] 0.001 | duvelisib 0.038 | gandotinib -0.148 | tozasertib 0.018 | [4] 0.084 | doramapimod -0.029 | ispinesib 0.017 | bafetinib -0.018 | [5] 0.041 | nilotinib -0.126 | [6] 0.021 | dasatinib -0.121 | [7] -0.012 | [8] 0.008 | [9] 0.016 | tipifarnib -0.005 | mubritinib 0.017

RFC3 (UniProt P40938)
Chain of UniProt P40938 (P40938 whole entry, looked up): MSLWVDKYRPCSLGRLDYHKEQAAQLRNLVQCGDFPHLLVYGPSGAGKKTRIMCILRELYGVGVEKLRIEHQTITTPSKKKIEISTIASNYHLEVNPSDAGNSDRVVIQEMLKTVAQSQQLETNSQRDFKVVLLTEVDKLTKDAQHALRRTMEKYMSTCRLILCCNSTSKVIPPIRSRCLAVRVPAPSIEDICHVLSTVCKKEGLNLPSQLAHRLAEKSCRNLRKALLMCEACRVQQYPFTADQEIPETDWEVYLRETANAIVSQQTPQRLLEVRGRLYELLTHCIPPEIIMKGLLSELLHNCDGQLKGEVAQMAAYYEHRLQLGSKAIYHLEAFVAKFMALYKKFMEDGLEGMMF
inactive: [1] 0.029 | crizotinib 0.016 | [2] 0.163 | [3] 0.071 | duvelisib 0.032 | gandotinib -0.042 | tozasertib -0.004 | [4] 0.061 | doramapimod -0.005 | ispinesib 0.067 | bafetinib -0.035 | [5] 0.049 | nilotinib -0.016 | [6] -0.017 | dasatinib -0.032 | [7] -0.011 | [8] 0.053 | [9] -0.01 | tipifarnib -0.051 | mubritinib 0.045

RRP12 (UniProt Q5JTH9)
Chain of UniProt Q5JTH9 (Q5JTH9 whole entry, looked up): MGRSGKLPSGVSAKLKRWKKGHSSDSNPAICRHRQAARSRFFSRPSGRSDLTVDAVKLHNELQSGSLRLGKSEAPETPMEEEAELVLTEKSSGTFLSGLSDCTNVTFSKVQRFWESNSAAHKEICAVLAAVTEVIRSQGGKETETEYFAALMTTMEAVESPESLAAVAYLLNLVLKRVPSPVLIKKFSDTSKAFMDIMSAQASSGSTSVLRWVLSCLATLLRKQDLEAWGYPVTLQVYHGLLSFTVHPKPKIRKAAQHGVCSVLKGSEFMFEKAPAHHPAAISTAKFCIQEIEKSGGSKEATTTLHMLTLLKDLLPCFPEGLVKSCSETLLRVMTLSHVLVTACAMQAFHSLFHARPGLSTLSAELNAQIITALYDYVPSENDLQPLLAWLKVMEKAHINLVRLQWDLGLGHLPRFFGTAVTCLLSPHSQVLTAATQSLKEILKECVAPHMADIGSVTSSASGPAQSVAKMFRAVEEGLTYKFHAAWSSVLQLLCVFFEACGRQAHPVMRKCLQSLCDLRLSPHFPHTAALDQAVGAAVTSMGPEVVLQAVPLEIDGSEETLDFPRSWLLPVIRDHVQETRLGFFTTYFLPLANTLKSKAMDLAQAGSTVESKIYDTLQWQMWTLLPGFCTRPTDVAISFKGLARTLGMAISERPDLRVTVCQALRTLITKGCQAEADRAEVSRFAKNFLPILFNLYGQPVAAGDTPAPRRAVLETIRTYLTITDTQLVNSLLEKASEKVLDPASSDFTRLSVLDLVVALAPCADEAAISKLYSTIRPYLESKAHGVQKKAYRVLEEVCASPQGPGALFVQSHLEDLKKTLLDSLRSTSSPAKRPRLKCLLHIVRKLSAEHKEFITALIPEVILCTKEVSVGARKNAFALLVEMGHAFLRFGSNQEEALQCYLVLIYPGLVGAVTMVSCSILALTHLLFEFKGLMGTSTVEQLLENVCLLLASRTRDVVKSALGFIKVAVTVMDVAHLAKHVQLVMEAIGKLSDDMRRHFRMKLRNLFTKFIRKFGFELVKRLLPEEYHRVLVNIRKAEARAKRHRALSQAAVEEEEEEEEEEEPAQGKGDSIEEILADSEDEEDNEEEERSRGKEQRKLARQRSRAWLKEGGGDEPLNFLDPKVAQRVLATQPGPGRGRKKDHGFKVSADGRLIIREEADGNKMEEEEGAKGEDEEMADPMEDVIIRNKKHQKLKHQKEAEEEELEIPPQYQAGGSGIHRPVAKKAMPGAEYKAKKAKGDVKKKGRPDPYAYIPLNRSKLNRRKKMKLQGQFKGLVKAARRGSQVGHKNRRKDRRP
inactive: [1] -0.056 | crizotinib -0.074 | [2] -0.242 | duvelisib -0.014 | gandotinib 0.074 | tozasertib -0.092 | [4] 0.053 | doramapimod 0.203 | ispinesib -0.172 | bafetinib 0.01 | [5] -0.036 | nilotinib -0.082 | [6] 0.088 | dasatinib -0.028 | [7] 0.184 | [8] -0.136 | [9] -0.123 | tipifarnib -0.035 | mubritinib -0.096
active: [3] 0.811

RBIS (UniProt Q8N0T1)
Chain of UniProt Q8N0T1 (Q8N0T1 whole entry, looked up): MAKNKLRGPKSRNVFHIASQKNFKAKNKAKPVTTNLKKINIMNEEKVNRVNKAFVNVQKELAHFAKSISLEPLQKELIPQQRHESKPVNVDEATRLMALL
inactive: [1] -0.157 | crizotinib -0.097 | [2] -0.086 | [3] 0.069 | duvelisib -0.028 | gandotinib 0.053 | tozasertib -0.014 | [4] -0.045 | doramapimod 0.062 | ispinesib 0.009 | bafetinib 0.012 | [5] -0.058 | nilotinib -0.058 | [6] 0.101 | dasatinib 0.008 | [7] -0.079 | [8] 0.023 | [9] 0.004 | tipifarnib -0.02 | mubritinib 0.021

RDH13 (UniProt Q8NBN7)
Chain of UniProt Q8NBN7 (Q8NBN7 whole entry, looked up): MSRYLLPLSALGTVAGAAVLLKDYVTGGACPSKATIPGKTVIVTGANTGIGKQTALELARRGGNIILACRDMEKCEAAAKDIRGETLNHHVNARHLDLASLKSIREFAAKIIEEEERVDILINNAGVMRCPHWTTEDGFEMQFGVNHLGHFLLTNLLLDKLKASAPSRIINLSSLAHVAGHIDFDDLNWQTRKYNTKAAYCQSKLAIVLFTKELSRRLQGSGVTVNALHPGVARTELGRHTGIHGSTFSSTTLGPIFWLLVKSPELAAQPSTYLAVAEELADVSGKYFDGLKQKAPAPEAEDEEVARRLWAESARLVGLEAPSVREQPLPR
inactive: [1] 0.04 | crizotinib -0.231 | [2] 0.161 | [3] -0.019 | duvelisib 0.082 | gandotinib -0.08 | tozasertib -0.101 | [4] 0.029 | doramapimod -0.037 | bafetinib -0.068 | [5] -0.03 | nilotinib 0.011 | [6] -0.044 | dasatinib -0.131 | [7] 0.019 | [8] 0.027 | [9] 0.016 | tipifarnib 0.022 | mubritinib -0.032
active: ispinesib -0.322

SLC19A1 (UniProt P41440)
inactive: [1] -0.097 | crizotinib 0.086 | [2] 0.041 | [3] -0.088 | duvelisib 0.135 | gandotinib -0.107 | tozasertib -0.04 | [4] 0.012 | doramapimod -0.037 | ispinesib 0.083 | bafetinib 0.11 | [5] 0.039 | nilotinib 0.01 | [6] 0.012 | dasatinib 0.024 | [7] 0.026 | [8] 0.103 | [9] -0.026 | tipifarnib 0.051 | mubritinib 0.074

Source: the supplement of paper PMC10849652
